Experimental data from PubChem BioAssay AID1159580 (chemical genetic matrix, 2015).
In all, about 5,500 compounds went through this assay and about 2,000 (36%) were called active. About 18% were inconclusive and are not listed. Rule as the data show it: active = normalized growth mostly below about 0.91 (no sharp cut-off); inconclusive = no clear call, values can overlap the other calls; inactive = mostly above about 0.92. Some of the results follow.

Assay: chemical genetic growth profiling, strain panel (AID 1159580);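 also: tested at 20 µM; growth read once vehicle control cultures reached saturation at 30 °C; 1 = growth at the plate median or of vehicle wells; lower values mean less growth of the strain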
Conditions: S. cerevisiae deletion strains, growth OD

Measured: normalized growth

COc1cc(/C=C/C(=O)N2CCC=CC2=O)cc(OC)c1OC
inactive: locus YAL021C, strain ccr4, hits give low values 0.948 | locus YAL026C, strain drs2, hits give low values 1 | locus YAL030W, strain snc1, hits give low values 1 | locus YBL061C, strain skt5, hits give low values 0.993 | locus YBR009C, strain hhf1, hits give low values 1.06 | locus YBR023C, strain chs3, hits give low values 0.994 | locus YBR171W, strain sec66, hits give low values 0.995 | locus YBR231C, strain swc5, hits give low values 1.01 | locus YBR279W, strain paf1, hits give low values 0.968 | locus YCL011C, strain gbp2, hits give low values 1 | locus YCL016C, strain dcc1, hits give low values 1.01 | locus YCL061C, strain MRC1, hits give low values 1.01 | locus YCL069W, strain vba3, hits give low values 0.998 | locus YCR088W, strain abp1, hits give low values 0.996 | locus YDL005C, strain med2, hits give low values 1 | locus YDL040C, strain nat1, hits give low values 0.996 | locus YDR001C, strain nth1, hits give low values 0.992 | locus YDR069C, strain doa4, hits give low values 0.996 | locus YDR137W, strain rgp1, hits give low values 0.856 | locus YDR159W, strain sac3, hits give low values 1.08 | locus YDR195W, strain ref2 1.06 | locus YDR297W, strain sur2, hits give low values 0.997 | locus YDR334W, strain swr1, hits give low values 1.01 | locus YDR335W, strain msn5, hits give low values 1 | locus YDR392W, strain spt3, hits give low values 0.886 | locus YEL003W, strain gim4, hits give low values 1 | locus YEL037C, strain rad23, hits give low values 0.998 | locus YEL061C, strain CIN8 (second series), hits give low values 0.996 | locus YER015W, strain faa2, hits give low values 1.01 | locus YER016W, strain bim1, hits give low values 1.02 | locus YER111C, strain swi4, hits give low values 1.01 | locus YER155C, strain BEM2 (second series), hits give low values 1.06 | locus YFR010W, strain ubp6, hits give low values 0.99 | locus YGL167C, strain pmr1, hits give low values 1 | locus YGL173C, strain kem1, hits give low values 0.995 | locus YGL227W, strain vid30, hits give low values 1.01 | locus YGL240W, strain doc1, hits give low values 1.08 | locus YGL253W, strain hxk2, hits give low values 0.984 | locus YHR013C, strain ard1, hits give low values 0.938 | locus YHR027C, strain rpn1, hits give low values 0.995 | locus YHR030C, strain SLT2, hits give low values 0.935 | locus YHR079C, strain IRE1, hits give low values 0.953 | locus YHR142W, strain chs7, hits give low values 0.944 | locus YJL092W, strain hpr5, hits give low values 0.994 | locus YJL095W, strain BCK1 (second series), hits give low values 1.01 | locus YJL095W, strain BCK1, hits give low values 0.97 | locus YJL115W, strain asf1, hits give low values 1.03 | locus YJL129C, strain trk1, hits give low values 0.994 | locus YJL154C, strain vps35, hits give low values 0.998 | locus YJL164C, strain tpk1, hits give low values 0.979 | locus YJL166W, strain qcr8, hits give low values 1 | locus YJL187C, strain SWE1, hits give low values 0.996 | locus YJR066W, strain TOR1, hits give low values 0.883 | locus YKL160W, strain elf1, hits give low values 0.918 | locus YKR026C, strain gcn3, hits give low values 0.986 | locus YKR091W, strain srl3, hits give low values 1 | locus YLL001W, strain dnm1, hits give low values 1.01 | locus YLL026W, hits give low values 1.01 | locus YLL041C, strain sdh2, hits give low values 0.992 | locus YLR027C, strain aat2, hits give low values 0.988 | locus YLR113W, strain HOG1, hits give low values 0.941 | locus YLR221C, strain rsa3, hits give low values 0.97 | locus YLR258W, strain gsy2, hits give low values 1.03 | locus YLR262C, strain YPT6 (second series), hits give low values 0.886 | locus YLR320W, strain mms22, hits give low values 1.01 | locus YLR342W, strain FKS1, hits give low values 0.998 | locus YLR357W, strain rsc2, hits give low values 1.13 | locus YLR370C, strain arc18, hits give low values 0.986 | locus YLR384C, strain iki3, hits give low values 1 | locus YML120C, strain ndi1, hits give low values 0.972 | locus YMR058W, strain fet3, hits give low values 0.993 | locus YMR125W, strain sto1, hits give low values 1.07 | locus YMR129W, hits give low values 1.01 | locus YMR205C, strain PFK2, hits give low values 1.06 | locus YMR231W, strain pep5, hits give low values 0.998 | locus YNL071W, strain lat1, hits give low values 0.975 | locus YNL183C, strain NPR1, hits give low values 0.93 | locus YNL209W, strain ssb2, hits give low values 0.997 | locus YNL248C, strain rpa49, hits give low values 0.972 | locus YNL322C, strain KRE1 (second series), hits give low values 1.02 | locus YNR049C, strain mso1, hits give low values 0.999 | locus YOR001W, strain rrp6, hits give low values 0.945 | locus YOR070C, strain gyp1, hits give low values 1.02 | locus YOR080W, strain dia2, hits give low values 1.01 | locus YOR083W, strain WHI5, hits give low values 0.951 | locus YOR106W, strain vam3, hits give low values 0.964 | locus YOR231W, strain MKK1, hits give low values 0.954 | locus YOR265W, strain rbl2, hits give low values 0.996 | locus YOR270C, strain vph1, hits give low values 0.976 | locus YOR290C, strain snf2, hits give low values 0.969 | locus YPL051W, strain arl3, hits give low values 0.966 | locus YPL078C, strain atp4, hits give low values 0.939 | locus YPL106C, strain sse1, hits give low values 1.01 | locus YPL240C, strain hsp82, hits give low values 1.01 | locus YPL256C, strain CLN2, hits give low values 0.964
